For 40 compounds, Potency results are on record in PubChem BioAssay (NCATS).

Molecules are shown by their SMILES. Calls of active or inactive are those of the source. Rule as the data show it: active = potency below about 10 µM; inactive = the rest. Some results are limits rather than exact numbers.
Potency is read from the fitted curve at half-maximal effect.

Lysosomal acid glucosylceramidase (Homo sapiens), sequence (P04062 whole entry, looked up): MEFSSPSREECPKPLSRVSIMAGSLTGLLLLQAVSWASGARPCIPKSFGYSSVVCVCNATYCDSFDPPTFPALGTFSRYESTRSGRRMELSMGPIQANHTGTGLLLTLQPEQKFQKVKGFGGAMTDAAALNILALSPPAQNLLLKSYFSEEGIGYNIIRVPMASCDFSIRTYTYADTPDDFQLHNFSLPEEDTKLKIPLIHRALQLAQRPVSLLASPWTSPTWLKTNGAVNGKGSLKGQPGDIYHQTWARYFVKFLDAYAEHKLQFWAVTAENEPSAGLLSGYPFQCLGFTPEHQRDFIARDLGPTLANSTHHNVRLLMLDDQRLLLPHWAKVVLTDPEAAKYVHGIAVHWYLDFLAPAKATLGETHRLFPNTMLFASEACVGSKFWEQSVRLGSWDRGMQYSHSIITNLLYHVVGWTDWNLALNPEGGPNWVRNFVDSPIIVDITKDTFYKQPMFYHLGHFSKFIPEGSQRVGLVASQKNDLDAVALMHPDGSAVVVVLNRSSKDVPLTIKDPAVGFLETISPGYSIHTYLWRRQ

The target in this experiment is Lysosomal acid glucosylceramidase (Homo sapiens) (UniProt P04062). In words: Glucocerebrosidase-p2 (AID 348). The following applies: purified GBA, blue fluorogenic substrate, 40 min. From the text:
Beta-glucocerebrosidase catalyzes the hydrolysis of beta-glucocerebroside to glucose and ceramide. The inherited deficiency of beta-glucocerebrosidase results in Gaucher disease, which is characterized by a wide variety of symptoms including hepatosplenomegaly, anemia, thrombocytopenia, bony lesions and bone marrow infiltration with characteristic storage cells, known as Gaucher cells. There are also forms of the disorder affecting the central nervous system. Patients with the same genotypes can manifest with diverse clinical presentations and it is believed that improper folding and trafficking of beta-glucocerbrosidase may contribute to the phenotypes observed.
Low molecular weight molecules, acting as chaperones, may potentially restore trafficking of misfolded beta-glucocerebrosidase from the endoplasmic reticulum to the lysosomes, thereby enhancing functional lysosomal beta-glucocerebrosidase activity.
Using normal beta-glucocerebrosidase, an assay was developed to screen for small molecule inhibitors that could potentially act as molecular chaperones on the mutant forms [developed with NIH investigator Dr. Ellen Sidransky#s laboratory]. Two pro-fluorescent substrates were chosen for two screens against a small molecule library. One beta-glucocerebrosidase assay used Resorufin beta-D-Glucopyranoside (Marker Gene Technology Inc.), generating a red fluorescent product. The second assay used […] fluorescent product. The Km for the Resorufin beta-D-Glucopyranoside and Fluorescein di-beta-D-Glucopyranoside were determined to be 71.2 uM and 855 uM, respectively. The IC50 values of Conduritol B Epoxide, a known glucocerebrosidase inhibitor, were determined to be 87.5 uM and 117 uM, respectively. The use of two difference pro-fluorescent substrates in the screens helped to eliminate false positives. All compounds were screened in a titration series resulting in AC50s (e.g., IC50s or EC50s). Data normalization and AC50 calculations were accomplished using GeneData software.
NCGC Assay Protocol Summary
Both enzyme and substrate were diluted in buffer composed of 50mM citric acid/KH2PO4, 10mM sodium taurocholate and 0.01% tween-20 at pH 5.9. The final concentration of the enzyme was 0.2 nM in both assays. The compound library was titrated in 7 to 15 concentrations for the primary screens with a final concentration ranging from 0.6 nM to 50 uM. This particular assay protocol is for the "blue" substrate, and it was performed in 1536-well plate format as follows:
Blue fluorescence substrate assay:
1 uL substrate (final concentration of 80 uM)
Incubate at room temperature (RT) for 40 minutes
3 uL stop solution (1 M NaOH and 1 M glycine in water)
Read the plate in Viewlux plate reader (Ex=365(10) and Em=440(10)).
In the case of `c1cc(CN2CC3(CCNCC3)C2)ccn1`, the Potency was > 11.4 µM (inactive).

In the case of `CC(C)NC(=O)N1CCC2(CCNCC2)CC1`, the Potency is > 11.4 µM (inactive).

Turning to `CC(C)CN1CC[C@@]2(CCCN(C(=O)Oc3ccccc3)C2)C1`, the Potency was > 11.4 µM (inactive).

For the compound `COC(=O)N1CCC2(CCN(CC(C)C)CC2)CC1`, the Potency was > 11.4 µM (inactive).

In the case of `COc1ccc(NC(=O)N2CC[C@@]3(CCCN(C(=O)Oc4ccccc4)C3)C2)cc1`, the Potency was > 11.4 µM (inactive).

As to `CC(C)CN1CCC2(CC1)CCN(S(C)(=O)=O)CC2`, the Potency is > 11.4 µM (inactive).

For the compound `CN1CCCC2(CCN(C(=O)c3ccncc3)CC2)C1`, the Potency is > 11.4 µM (inactive).

Turning to `c1cnc(N2CCC3(CCNCC3)CC2)nc1`, the Potency is > 11.4 µM (inactive).

On to `Cc1noc(C)c1C(=O)N1CCC[C@@]2(CCN(CC(C)C)C2)C1`, for which the Potency was > 11.4 µM (inactive).

As to `CN1CCC2(CC1)CCN(C(=O)c1ccco1)CC2`, the Potency is > 11.4 µM (inactive).

Consider `c1ccc(N2CC[C@@]3(CCCNC3)C2)cc1`, for which the Potency is > 11.4 µM (inactive).

As for `N#Cc1ccc(CN2CC3(CCNCC3)C2)cc1`, the Potency is > 11.4 µM (inactive).

As to `c1csc(CN2CC[C@@]3(CCCNC3)C2)n1`, the Potency is > 11.4 µM (inactive).

`O=C(Nc1ccccc1)N1CCCC2(CCN(C(=O)Oc3ccccc3)CC2)C1`: the Potency was > 11.4 µM (inactive).

For `CC(C)c1ccc(C(c2c(O)c3ccccc3oc2=O)c2c(O)c3ccccc3oc2=O)cc1`, the Potency was > 11.4 µM (inactive).

On to `CC(C)NC(=O)N1CCC2(CC1)CCN(C(=O)Oc1ccccc1)CC2`, for which the Potency is > 11.4 µM (inactive).

In the case of `c1ccc(N2CCCC3(CCNCC3)C2)cc1`, the Potency is > 11.4 µM (inactive).

As to `c1ccc(N2CC3(CCNCC3)C2)cc1`, the Potency is > 11.4 µM (inactive).

As to `O=C(c1ccncc1)N1CCC2(CC1)CN(Cc1ccccc1)C2`, the Potency was > 11.4 µM (inactive).

With `c1cnc(N2CC[C@@]3(CCCNC3)C2)nc1`, the Potency is > 11.4 µM (inactive).

In the case of `c1ccc(N2CCCC3(CCNCC3)C2)nc1`, the Potency is > 11.4 µM (inactive).

As for `CC(C)CN1CCCC2(CCN(C(=O)Oc3ccccc3)CC2)C1`, the Potency is > 11.4 µM (inactive).

Turning to `O=C(c1ccco1)N1CCC2(CC1)CN(Cc1ccncc1)C2`, the Potency was > 11.4 µM (inactive).

Consider `N#Cc1ccc(CN2CC[C@@]3(CCCNC3)C2)cc1`, for which the Potency was > 11.4 µM (inactive).

`CN1CC[C@@]2(CCCN(C(=O)c3csnn3)C2)C1`: the Potency was > 11.4 µM (inactive).

Take `COc1ccc(NC(=O)N2CCCC3(CCN(C(=O)Oc4ccccc4)CC3)C2)cc1`: the Potency is > 11.4 µM (inactive).

Regarding `COc1ccc(NC(=O)N2CCC3(CC2)CCN(C(=O)Oc2ccccc2)CC3)cc1`, the Potency is > 11.4 µM (inactive).

For the compound `O=C(Oc1ccccc1)N1CCC[C@@]2(CCN(Cc3cc(C(F)(F)F)cc(C(F)(F)F)c3)C2)C1`, the Potency is > 11.4 µM (inactive).

For the compound `c1ccc(CN2CCC3(CCNCC3)CC2)cc1`, the Potency was > 11.4 µM (inactive).

Take `CC(C)CN1CC[C@@]2(CCCN(C(=O)c3ccncc3)C2)C1`: the Potency was > 11.4 µM (inactive).

Take `CC(C)CN1CC2(CCN(C(=O)c3ccncc3)CC2)C1`: the Potency was > 11.4 µM (inactive).

As to `O=C(Oc1ccccc1)N1CCC2(CCN(Cc3ccccc3)CC2)CC1`, the Potency is > 11.4 µM (inactive).

Take `c1cc(CN2CCC3(CCNCC3)CC2)ccn1`: the Potency was > 11.4 µM (inactive).

With `c1ccc(N2CC[C@@]3(CCCNC3)C2)nc1`, the Potency is > 11.4 µM (inactive).

On to `c1ccc(N2CCC3(CCNCC3)CC2)cc1`, for which the Potency is > 11.4 µM (inactive).

Take `CN1CCCC2(CCN(C(=O)c3csnn3)CC2)C1`: the Potency was > 11.4 µM (inactive).

On to `c1csc(CN2CC3(CCNCC3)C2)n1`, for which the Potency is > 11.4 µM (inactive).

`CS(=O)(=O)N1CCC2(CC1)CN(Cc1ccncc1)C2`: the Potency is > 11.4 µM (inactive).

`O=C(Oc1ccccc1)N1CCC[C@@]2(CCN(Cc3ccccc3)C2)C1`: the Potency is > 11.4 µM (inactive).

`COc1ccccc1CN1CC[C@@]2(CCCN(C(=O)Oc3ccccc3)C2)C1`: the Potency was > 11.4 µM (inactive).
